Experimental data: PubChem BioAssay (NCATS)
Records with an inconclusive call do not appear. Values without a mark were called inactive. Active and inactive are the calls of the source. Calls come from the whole dose curve; as a rule, active = well fitted inhibition curve with a large enough effect; inconclusive = small, poorly fitted or top-dose-only effect; inactive = flat fitted curve, though single readings scatter.

Test system: CRL-7250
Test: Cytotoxic Profiling of Annotated Libraries Using Quantitative High-Throughput Screening (AID 1296008); note: nearly all actives have a fitted effect of over 60% in size
Conditions: Five cell lines viability, CellTiter-Glo ATP luminescence, 48-72 h; max response: stronger effect = lower value
How it was run: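 Cells exposed to compounds for 48 or 72 hr at 37 degrees Celsius. Viability read as ATP-coupled luminescence with CellTiter-Glo after 10 min at room temperature.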
% is set by controls: 0 for no effect and ±100 for the full control effect; potency is the fitted concentration of half-maximal effect.

SMILES	max response	outcome	Potency
COc1cc2oc(-c3ccc(O)cc3O)cc2c(OC)c1CC=C(C)C	-1.99%	–	–
CC1(C)CC[C@]2(C(=O)O[C@@H]3O[C@H](CO)[C@@H](O)[C@H](O)[C@H]3O)CC[C@]3(C)C(=CCC4[C@@]5(C)C[C@@H](O)[C@H](O)C(C)(C)C5CC[C@]43C)C2[C@@H]1O (stereo not given in full)	0.543%	–	–
C=CC(C)(CC/C=C(\C)C(=O)OC)OC1OC(COC(=O)CC(C)(O)CC(=O)O)C(OC2OC(CO)C(O)C(O)C2O)C(O)C1O (stereo not given)	–	inactive	–
COc1cc(N2CCOCC2)ccc1Nc1ncc(Cl)c(Nc2ccccc2NS(C)(=O)=O)n1	-96.5%	–	–
Cc1nc(C)c(-c2ccc(C3CCC(CC(=O)O)CC3)cc2)nc1C(N)=O (stereo not given)	0.3%	–	–
CC/C=C\C/C=C\C/C=C\CCCCCCCC(=O)OCC(O)COC1OC(CO)C(O)C(O)C1O (stereo not given)	-2.54%	–	–
C=C1CCCC2(C)CC3(OC)OC(=O)C(C)=C3CC12 (stereo not given)	2.37%	–	–
CCC1C(=O)N(C)c2cnc(Nc3ccc(C(=O)NC4CCC(N5CCN(CC6CC6)CC5)CC4)cc3OC)nc2N1C(C)C (stereo not given)	–	–	4.61 µM (active)
COc1ccc(N(C)c2nc(C)nc3ccccc23)cc1	–	–	0.0103 µM (active)
CC1CCC2(C=O)C(CO)=CCCC2C1(C)CC(=O)O (stereo not given)	1.72%	–	–
Cc1cc(C(=O)N2CCCCc3ccccc32)ccc1CNC(=O)N1CCC[C@H]1C(=O)N(C)C	-2.89%	–	–
CC(C)CC(=O)OC1OC=C(CO[C@@H]2O[C@H](CO)[C@@H](O)[C@H](O)[C@H]2O)C2CC(O)C(O)(CO)C12 (stereo not given in full)	3.01%	–	–
CC(C)(O)c1ccc2c(c1)C(O)C[C@H]1[C@](C)(C(=O)O)CCC[C@]21C (stereo not given in full)	1.1%	–	–
C=C1C(=O)O[C@@H]2C[C@H](C)[C@@]3(O)C=C(C(C)=O)[C@]4(CC3C[C@H]12)C(=O)O[C@H]1C[C@@H](C)C(CCC(C)=O)=CC[C@H]14 (stereo not given in full)	–	inactive	–
CC(C)(F)C[C@@H](N[C@@H](c1ccc(-c2ccc(S(C)(=O)=O)cc2)cc1)C(F)(F)F)C(=O)NC1(C#N)CC1	0.789%	–	–
C[C@@H]1O[C@@H](O[C@H]2[C@H](O[C@H]3[C@H](O)[C@@H](C(=O)O)O[C@@H](O[C@H]4CC[C@@]5(C)C(CC[C@]6(C)C5CC[C@]57OC[C@@]8(CCC(C)(C)CC85)[C@H](O)C[C@]76C)C4(C)C)[C@@H]3O[C@@H]3O[C@H](CO)[C@@H](O[C@@H]4OC[C@@H](O)[C@H](O)[C@H]4O)[C@H](O)[C@H]3O)O[C@H](CO)[C@H](O)[C@@H]2O)[C@H](O)[C@H](O)[C@H]1O (stereo not given in full)	-4.31%	–	–
COC(=O)C1=COC(O[C@@H]2O[C@H](CO)[C@@H](O)[C@H](O)[C@H]2O)[C@H]2[C@@H]1[C@H](OC(=O)CCc1ccc(O)cc1)C[C@]2(C)O (stereo not given in full)	–	inactive	–
Cc1ccc(-c2ccc3c(ccc4sc5c(c43)NC[C@@H](C)NC5=O)n2)cn1	–	inactive	–
O=C(Nc1ccc(S(=O)(=O)Nc2nccs2)cc1)C(c1ccccc1)c1ccccc1	-0.59%	–	–
Cc1cc(Nc2nc(NC(C)c3ncc(F)cn3)ncc2Cl)n[nH]1 (stereo not given)	–	inactive	–

SMILES	max response	outcome	Potency
C=C[C@]1(C)C[C@H](O)[C@@H]2[C@H](OC(=O)[C@@H]2C)C1/C(C)=C/O[C@@H]1O[C@H](CO)[C@@H](O)[C@H](O)[C@H]1O (stereo not given in full)	-0.594%	–	–
COc1ccc2nc(S(=O)(=O)Cc3ncc(C)c(OC)c3C)[nH]c2c1	-21.3%	–	–
COc1ccc2c(OC)c3ccoc3nc2c1OC	-6.93%	–	–
C[C@@H]1CN(Cc2ccccc2)C[C@H]1c1nc2c(cnn2C2CCOCC2)c(=O)[nH]1	-0.22%	–	–
O=C(CCc1ccccc1)N1CCC(O)(Cn2cnc3cc(Cl)ccc3c2=O)CC1	-1.98%	–	–
CCN1CCN(Cc2ccc(NC(=O)Nc3ccc(Oc4cc(NC)ncn4)cc3)cc2C(F)(F)F)CC1	–	–	25.9 µM (active)
CC1(C)CC[C@]2(C(=O)O)[C@H](O)C[C@]3(C)C(=CCC4[C@@]5(C)CC[C@H](O[C@@H]6O[C@H](CO[C@@H]7OC[C@H](O)[C@H](O)[C@H]7O[C@@H]7OC[C@@H](O)[C@H](O)[C@H]7O)[C@@H](O)[C@H](O)[C@H]6O[C@@H]6O[C@H](CO)[C@@H](O)[C@H](O)[C@H]6O)C(C)(C)C5CC[C@]43C)[C@@H]2C1 (stereo not given in full)	-10.1%	–	–
CC(C)=CCC[C@](C)(O)[C@H]1CC[C@]2(C)[C@@H]1[C@H](O)CC1[C@@]3(C)CC[C@H](O)C(C)(C)[C@@H]3[C@@H](O[C@@H]3O[C@H](CO)[C@@H](O)[C@H](O)[C@H]3O[C@@H]3O[C@H](CO)[C@@H](O)[C@H](O)[C@H]3O)C[C@]12C (stereo not given in full)	-7.72%	–	–
CC1(C)CCC2(C(=O)OC3OC(CO)C(O)C(O)C3O)CCC3(C)C(=CCC4C5(C)CCC(O)C(C)(C(=O)O)C5CCC43C)C2C1O (stereo not given)	3.57%	–	–
COc1ccc(C(O)C(C)OC2OC(CO)C(O)C(O)C2O)cc1 (stereo not given)	-9.11%	–	–
Cc1cccc(-c2[nH]c(Cc3cccc(C(N)=O)c3)nc2-c2ccc3nccnc3c2)n1	4.2%	–	–
C[C@@H]1O[C@@H](O[C@@H]2CO[C@@H](O[C@H]3CC[C@@]4(C)C(CC[C@]5(C)C4CC=C4[C@@H]6CC(C)(C)CC[C@]6(C(=O)O[C@@H]6O[C@H](CO)[C@@H](O)[C@H](O)[C@H]6O)CC[C@]45C)[C@]3(C)CO)[C@H](O)[C@H]2O[C@@H]2O[C@H](CO)[C@@H](O)[C@H](O)[C@H]2O)[C@H](O)[C@H](O)[C@H]1O (stereo not given in full)	-2.09%	–	–
C[C@@H]1C[C@@H]([C@@H](O)C(C)(C)O)O[C@H]2C[C@@]3(C)C(=C12)C[C@H](O)[C@H]1[C@@]2(C)CCC(=O)C(C)(C)C2CC[C@@]13C (stereo not given in full)	0.566%	–	–
COc1cc(C(=O)OC[C@@]2(O)CO[C@@H](O[C@H]3[C@H](Oc4ccc(C(=O)O)cc4OC)O[C@H](CO)[C@@H](O)[C@@H]3O)[C@@H]2O)ccc1O	-0.15%	–	–
C=CC1(C)C=C2CCC3C(C)(C)C(O[C@@H]4O[C@@H](CO)[C@H](O)[C@H]4O)CCC3(C)C2CC1O[C@@H]1O[C@H](C)[C@H](O)[C@H](O)[C@H]1O (stereo not given in full)	-0.496%	–	–
Cc1cc(C)c(CNC(=O)c2cc(-c3ccc(CN4CCOCC4)cc3)cc3c2cnn3C2CCCC2)c(=O)[nH]1	1.71%	–	–
CC(CO)C1CCC2(C)CC3C(CO)CC(O)C3C(C)(O)C/C=C/12 (stereo not given)	-6.97%	–	–
CC(=O)CCC1=C(C)C(O[C@@H]2O[C@H](CO)[C@@H](O)[C@H](O)[C@H]2O)C(O)CC1(C)C (stereo not given in full)	-13.4%	–	–
C[C@H](C/C=C/C(C)(C)O)[C@H]1CC[C@@]2(C)[C@@H]3[C@@H](O[C@@H]4O[C@H](CO)[C@@H](O)[C@H](O)[C@H]4O)C=C4C(CC[C@H](O)C4(C)C)[C@]3(C=O)CC[C@]12C (stereo not given in full)	-2.26%	–	–
CC1=CC(=O)C2C(C)(C)CCC[C@]2(C)[C@H]1CO (stereo not given in full)	-14.4%	–	–
